In paper PMC13423814:

Tests used:
[1] = target: Heterogeneous nuclear ribonucleoprotein A/B (UniProt Q99729)
[2] = target: Heterogeneous nuclear ribonucleoprotein A0 (UniProt Q13151)
[3] = target: Heterogeneous nuclear ribonucleoprotein U (UniProt Q00839)
[4] = target: Non-POU domain-containing octamer-binding protein (UniProt Q15233)
[5] = target: Polypyrimidine tract-binding protein 1 (UniProt P26599)
[6] = target: Heterogeneous nuclear ribonucleoproteins C1/C2 (UniProt P07910)
Histone H4 = Histone H4 (UniProt P62805)

**Q.** “Heterogeneous nuclear ribonucleoproteins C1/C2, P07910” was tested. Which “listed as a hit” value [1] did it give?
**A.** yes

**Q.** And the “listed as a hit” value [2]?
**A.** yes

**Q.** And the “listed as a hit” value [3]?
**A.** yes

**Q.** And the “listed as a hit” value [4]?
**A.** yes

**Q.** What about the “listed as a hit” value [5] of the same substance?
**A.** yes

**Q.** “Heterogeneous nuclear ribonucleoprotein R, O43390” was tested. Which “listed as a hit” value [6] did it give?
**A.** yes

**Q.** Which “listed as a hit” value (Histone H4) does the source give for “SWI/SNF-related matrix-associated actin-dependent regulator of chromatin subfamily A member 2, P51531” here?
**A.** yes
